Data taken from ChEMBL document CHEMBL3988442, “University of Dundee, Small-Polar-MMV Screening Library” (2021).
The campaign covered roughly 69,000 compounds. About 420 (0.61%) showed an effect of 50% or more. Only a selection was taken, and strong results are over-represented in it overall.

Molecular target: T1, Histidine--tRNA ligase (Leishmania infantum) (UniProt A4I591)
T1 sequence (whole entry): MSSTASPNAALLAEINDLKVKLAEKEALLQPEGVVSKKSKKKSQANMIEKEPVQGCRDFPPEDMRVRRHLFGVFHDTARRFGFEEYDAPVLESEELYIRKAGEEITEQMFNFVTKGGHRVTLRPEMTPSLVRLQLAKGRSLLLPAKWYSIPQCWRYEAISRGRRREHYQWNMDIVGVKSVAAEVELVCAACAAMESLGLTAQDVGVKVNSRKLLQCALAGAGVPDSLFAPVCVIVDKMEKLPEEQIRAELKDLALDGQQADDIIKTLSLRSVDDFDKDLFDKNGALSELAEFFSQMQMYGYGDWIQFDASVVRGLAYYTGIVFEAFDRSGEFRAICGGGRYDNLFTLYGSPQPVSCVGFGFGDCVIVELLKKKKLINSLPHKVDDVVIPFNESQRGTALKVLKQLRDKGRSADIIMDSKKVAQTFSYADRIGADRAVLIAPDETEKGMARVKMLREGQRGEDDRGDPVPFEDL
Assay: Leishmania infantum Histidine tRNA synthetase (LdHisRS)
Assay type: functional
Set-up: scale not given: in the data most compounds retested in dose-response had high values
Details: 30 µM

Structure (SMILES)	Percent Effect [%]
Cc1csc(N2CCN(C(=O)c3ccc(C)s3)CC2)n1	11.4
O=C(CCc1n[nH]c2c1CCCC2)N1C[C@@H]2CC[C@H](C1)N(CC1CC1)C2	56.5
CC(=O)N1CCN(C(=O)CNc2ccc3ncsc3c2)CC1	58.8
Cc1cc(CN2CCc3nn(C(C)C)c(=O)cc3C2)no1	26.9
O=S(=O)(c1cccnc1)N1C[C@@H]2CC[C@H](C1)N(Cc1ccccn1)C2	7.53
Cc1cccc(CN2C(=O)CC[C@@H]3[C@H]2CCN3Cc2ccc(F)cc2)n1	20.6
O=C([C@@H]1CCO[C@@H]2CCN(CC3CC3)C[C@H]21)N1CCCCO1	17.9
O=C(c1cnccn1)N1CCN2C[C@H](OCC3CC3)C[C@H]2C1	15.1
CCn1nnc2c1C(COC)CN(Cc1cccs1)C2 (stereo unspecified)	13.5
O=C(Nc1ccc(=O)n(Cc2ccccc2Cl)c1)C1CC1	114
COc1ccc(-n2cc(CNC(=O)c3ccccn3)nn2)cc1	18.8
O=C(C1CCCC1)N1C[C@@H]2CCN(c3cccnc3)C[C@@H]2C1	14.7
O=c1c2cnc(N3CCCCC3)nc2ccn1-c1ccccc1	7.77
Cc1nnc(NCC(c2cccs2)N2CCCC2)c(C#N)c1C (stereo unspecified)	32.9
COCC1CCN(C(=O)c2cc(-c3ccco3)nc3c(Cl)cccc23)C1 (stereo unspecified)	11.7
CCC1=N[C@@]2(CC[C@@H]3CN(S(C)(=O)=O)C[C@@H]32)C(=O)N1CC(C)C	7.96
Cc1nc(CN2CCO[C@@H]3CN(C(=O)CC4CC4)CC[C@@H]3C2)cs1	12.7
O=c1c2cnc(N3CCOCC3)nc2ccn1-c1ccccc1	50
COc1cccc(C2CC(=O)Nc3nc(N)sc32)c1OC (stereo unspecified)	91.4

Structure (SMILES)	Percent Effect [%]
Cn1cc(NC(=O)N2CCC(NS(C)(=O)=O)CC2)ccc1=O	91.5
Cc1nc(CN2C[C@@H]3CN(C(=O)C4(C#N)CC4)C[C@@H]3C2=O)cs1	26.5
Cc1c(-c2cnn(C)c2)nc(N)c(C#N)c1-c1ccc(CO)o1	19.7
CCC(CC)C(=O)Nc1ccc2oc(=O)n(CCN(C)C)c2c1	15.2
Cc1nccn1-c1cccc(C2CCCN(C3CCCCC3)C2)n1 (stereo unspecified)	55.6
COc1ccc(-c2noc(CN3CCc4cncnc4C3)n2)cc1	50.4
CC(C)(C)c1ccc(OCC(=O)O)c(CN2C[C@H]3C[C@H](O)C[C@H]3C2)c1	14.5
Cc1cc(C)n(CC(=O)N2CCCCC2CCN(C)C)c(=O)n1 (stereo unspecified)	16
Cc1ccc(N2C[C@H]3OCC[C@H]3[C@H](C(=O)NCC3CC3)C2)nn1	0
c1coc(CN2C[C@H](OCC3CCOCC3)[C@H]3COC[C@H]32)c1	9.02
CS(=O)(=O)NC[C@]12COC[C@H]1CN(C(=O)c1cnccn1)C2	-2.65
O=C(NCc1cccs1)[C@H]1CC[C@@H]2[C@@H](CCN2Cc2ccoc2)O1	12.5
O=S(=O)(N1CCCC1)N1CC[C@H](c2ccccc2)[C@H]2NCCCC[C@H]21	26.3
COCCCSc1ccc(NCc2scnc2C)cc1	9.09
CCCN(C(=O)c1ccncc1)c1nc2c(s1)CCc1c-2cnn1C	82.3
CCCC(=O)N(CCN1CCOCC1)c1nc2c(OC)ccc(C)c2s1	-3.48
COc1cccc(OCC(=O)N(C)c2cccnc2N(C)C)c1	10.2
O=C1CC(c2ccccc2)c2sc(C(=O)O)c(-c3ccccc3)c2N1 (stereo unspecified)	13
COCC1c2c(cnn2C)CCN1C(=O)c1cscn1 (stereo unspecified)	11.7

Structure (SMILES)	Percent Effect [%]
c1cnc(N2CCC3(CC2)CN(CC2CC2)c2ccccc23)nc1	70.7
O=C([C@H]1C[C@H]2OCC[C@H]2N(Cc2ccco2)C1)N1CCCO1	22.2
O=C(CN1CCN(c2ncccn2)[C@@H]2CS(=O)(=O)C[C@@H]21)N1CCCCC1	-8.22
c1cc2nccc(CC3CCCN(Cc4c[nH]cn4)CC3)c2cn1 (stereo unspecified)	24.7
CCCN1C[C@H]2CC[C@@H]1CN(Cc1ccc(-n3cccn3)cc1)C2	50.8
O=C([C@@H]1CC[C@@H]2[C@@H](CCN2Cc2cccs2)O1)N1CCCCO1	17.1
CCc1nc(CN2CCOC(CNc3cccnn3)C2)cs1 (stereo unspecified)	24.6
OC[C@H]1CC[C@]2(CC1)CN(Cc1ccsc1)Cc1ccccc1O2	16.5
COC[C@]12COC[C@H]1CN(S(=O)(=O)c1cccnc1)C2	14
O=C(c1cnccn1)N1CCN2C[C@H](OCc3ccccc3F)C[C@H]2C1	1.37
c1ccc(-c2cc(CN3CCCC(Cn4cncn4)C3)on2)cc1 (stereo unspecified)	8.55
CN(Cc1ccco1)[C@@H]1CN(Cc2nccn2C)[C@@H]2CCCO[C@H]12	27
COCC(=O)N1CC[C@]2(O)CCN(Cc3cccnc3OC)C[C@@H]2C1	17.1
CCCc1ccc(CN2CCC3(CC2)CNC(=O)C3)o1	11.7
O=C(NCc1ccccn1)[C@]12COC[C@H]1CN(Cc1cccnc1)C2	11.1
Cc1ccc(NC2CCN(C(=O)c3c(C)noc3C)CC2)nn1	28
Cn1cc(NC(=O)NCc2ccsc2)ccc1=O	126
CCCn1nc2c(cc1=O)CN(Cc1nc(CCOC)no1)CC2	48.1
